40 molecules from PubChem BioAssay (NCI) can be followed below.

The structures appear in SMILES notation. The panel holds about 83,000 compounds, 20% with a hit somewhere; the sample as a whole holds those more often.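 Interpretation: 100, growth as untreated; towards 0, rising growth inhibition; 0, no net growth; 0 to -100, cell death. Compounds scoring below 10 were considered active.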 Calls of active or inactive are those of the source.

The test concerns HL-60(TB) leukemia. The test can be described thus: NCI-60 one-dose screen, 48 h (100 = growth as untreated, 0 = no growth, -100 = all killed). The settings on record: 10 µM unless noted.
With `O=C(/C=C/c1ccc([N+](=O)[O-])cc1)c1ccccc1`, the growth was 35.1% (inactive). Take `COc1cc2c(cc1OC)C1CCN3C(=O)CCC3N1CC2` (stereo not given): the growth was 126% (inactive). As for `CC/C(=C(/c1ccc(Cl)cc1)c1ccc(OCCN(CC)CC)cc1)c1ccc(OC)cc1`, the growth was 33.3% (inactive). The result for `CCCCCn1c(=N)n(CC(O)COc2cccc(C)c2)c2ccccc21` (stereo not given) reads 2.51% (active); that for `NC(=N\N=C/c1cccc([N+](=O)[O-])c1)/C(N)=N\N=C/c1cccc([N+](=O)[O-])c1`, 104% (inactive); that for `N#CC(C#N)N=Nc1ccc(Cl)cc1Cl`, 53% (inactive). In the case of `O=[N+]([O-])c1ccc(C=C2C(Cl)=C(Cl)C(Cl)=C2Cl)cc1`, the growth was 34.2% (inactive).

With `COC(=O)c1cc(Br)ccc1O`, the growth is 97.8% (inactive). Regarding `Cc1ccc(CNc2ccc3nc(CCC(C)C)[nH]c3c2)cc1`, the growth is 93.7% (inactive). As to `O=C1c2cccc3c(-c4ccc(-c5nc6c7ccccc7c7ccccc7c6[nH]5)cc4)ccc(c23)C(=O)N1CCN1CCNCC1`, the growth is 82.5% (inactive).

Regarding `CCN1C(=O)N(CC)C2Nn3c(s/c(=C\c4ccccc4Br)c3=O)=NC21` (stereo not given), the growth was -34.7% (active). As for `Fc1cnccc1-c1nc2ccc3[nH]ncc3c2c2c1CCCC2`, the growth is 16.9% (inactive). For `CCCC/C=C/[C@@H]1C[C@H]1CCO`, the growth is 111% (inactive).

On to `CC(C)CNc1nc(N=[N+]=[N-])nc(NCC(C)C)n1`, for which the growth was 48.9% [100 µM] (inactive).

`c1ccc(-c2nnc(-c3ccccn3)s2)nc1`: the growth is 95.8% (inactive). For `CSc1nc2ccccc2cc1/C=[N+](\[O-])c1ccccc1`, the growth is -13.4% (active). With `COc1ccc(C2=NNC(c3ccc(Oc4nc5c(c(=O)n(C)c(=O)n5C)n4C)c(OC)c3)C2)cc1` (stereo not given), the growth was 90.6% (inactive). As for `CC(C)c1ccc2c(c1)CC[C@H]1[C@](C)(C(=O)OCC#CCN3CCCC3)CCC[C@]21C`, the growth is 55.5% (inactive). The result for `CCN(CC)CCCCNc1ccc(NCCCCN(CC)CC)c2c1C(=O)c1ccccc1C2=O` reads 70% (inactive); that for `COc1ccc2c(c1)Nc1ccccc1S2`, 102% (inactive); that for `Cc1scc2c1N(C(=O)CN1CCN(C)CC1)c1ccccc1NC2=O`, 121% (inactive). `CCC(=O)Oc1ccc(/C=N/NC(N)=S)nc1`: the growth is 19.9% (inactive). With `C=C1C(=O)O[C@H]2[C@H]1CC/C(COC(=O)/C=C\C(=O)NCc1ccc(Cn3c(=O)sn(-c4ccccc4)c3=O)cc1)=C\CC[C@@]1(C)O[C@@H]21`, the growth was -3.22% (active). As to `COc1ccc(/C=C/C(=O)c2ccc([N+](=O)[O-])cc2)cc1`, the growth was 82% (inactive). In the case of `COc1ccc(/C=C/C(c2cc(OC)c(OC)c(OC)c2)n2cncn2)cc1` (stereo not given) it was -17.9% (active). In the case of `CCn1nc(C#Cc2c(C)ccc3c(Nc4ccc(Cl)cc4)nccc23)c2c(N)ncnc21` it was -16% (active); in that of `O=Nc1ccc(O)c(=O)cc1`, 4.36% (active). Consider `FC(F)(F)c1cccc(-n2nnc3cnc(Nc4ccc(N5CCCCC5)cc4)nc32)c1`, for which the growth is 103% (inactive). For the molecule `COc1ccc(C(=O)n2nc(/C=C/c3ccc(O)c(OC)c3)cc2/C=C/c2ccc(O)c(OC)c2)cc1`, the growth is -15.6% (active). For `CCCCCCNC(=O)Nc1ncnc2c1ncn2-c1ccccc1`, the growth is 109% (inactive). In the case of `O=C1Nc2ccccc2/C1=C\c1cccc(/C=C2/C(=O)Nc3ccccc32)n1` it was -48.6% (active); in that of `c1cc(OCCCCCOc2cccc(-c3nc4ccccc4[nH]3)c2)cc(-c2nc3ccccc3[nH]2)c1`, -32.2% (active).

As for `COc1ccc(/C=C(/c2ccccc2)[N+](=O)[O-])c(OC)c1`, the growth was 0.521% (active). Take `CC(c1ccccc1)N1C(=O)CSC1=S` (stereo not given): the growth was -40.6% (active).

Consider `COc1cnc2c(c1)C(=O)c1c-2n(CCCN2CCNCC2)c(=O)c2cc([N+](=O)[O-])ccc12`, for which the growth is -49% (active). Turning to `Cc1cc(C)c(S(=O)(=O)/N=c2/n(-c3ccccc3)nc3n2CCN3C2=NCCN2)c(C)c1`, the growth was 82.8% (inactive).

In the case of `Cc1cccc(N2CCN(CC(O)COc3ccc(Cl)cc3)CC2)c1` (stereo not given), the growth was 123% (inactive). For the molecule `CN1CCN(CCNC(=O)c2cccc(CN3c4cccc5c4C(=Cc4cccnc43)N(C)C5=O)c2)CC1`, the growth was -6.25% (active). Regarding `COc1cc(/C=C/C(=O)c2ccc(F)cc2)ccc1OCCCCCOc1cc2c(cc1OC)C(=O)N1CCCC1C=N2` (stereo not given), the growth is -37.2% (active).

Consider `CC(=O)OC(C(=O)O)c1ccccc1` (stereo not given), for which the growth was 3.72% (active).
